This is a sample that favours compounds with a hit; in the whole collection about 1.6% have one here.
KCNQ2 inh: blocks the rat KCNQ2 potassium channel; O88943; CHO-K1 KCNQ2, FluxOR thallium flux, 20 min; hits give low values; B-score at 10 µM; 310,000 compounds, 1.1% hits;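 active = fluorescence ratio B-score at most minus 3 library SDs, with starting brightness B-score within 2 library SDs, cut at about -5.5 in these data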
KCNQ2 pot: potentiators of rat KCNQ2 potassium channel; B-score at 10 µM; 310,000 compounds, 0.54% hits; CHO-K1 KCNQ2, FluxOR thallium flux fluorescence; hits give high values;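 active = fluorescence ratio B-score at least 3 SD of library B-scores, with initial fluorescence B-score within 3 of them, cut at about 5.3 in these data; same plate scores as AID 2156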;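 also: B-score of peak minus minimum over baseline fluorescence ratio after K+ and Tl+ stimulus; positive B-score means potentiation of KCNQ2 with more thallium influx and brighter signal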
Kir21 confirm: confirmation of mouse Kir2.1 potassium channel inhibitors; shares compounds with KCNQ2 pot; Kir2.1-expressing cells, FluxOR thallium flux fluorescence; hits give low values; Tl flux remaining, % of negative control (hits give low values), % at 10 µM; 2,300 compounds, 41% hits; AID 2032;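 active = Primary-screen hit whose thallium flux fell at least 3 control SD below untreated wells in both duplicates, with normal baseline fluorescence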;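 also: 0% = blank wells without stimulus and 100% = stimulated no-compound controls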
Target sequence (P35561 whole entry, looked up): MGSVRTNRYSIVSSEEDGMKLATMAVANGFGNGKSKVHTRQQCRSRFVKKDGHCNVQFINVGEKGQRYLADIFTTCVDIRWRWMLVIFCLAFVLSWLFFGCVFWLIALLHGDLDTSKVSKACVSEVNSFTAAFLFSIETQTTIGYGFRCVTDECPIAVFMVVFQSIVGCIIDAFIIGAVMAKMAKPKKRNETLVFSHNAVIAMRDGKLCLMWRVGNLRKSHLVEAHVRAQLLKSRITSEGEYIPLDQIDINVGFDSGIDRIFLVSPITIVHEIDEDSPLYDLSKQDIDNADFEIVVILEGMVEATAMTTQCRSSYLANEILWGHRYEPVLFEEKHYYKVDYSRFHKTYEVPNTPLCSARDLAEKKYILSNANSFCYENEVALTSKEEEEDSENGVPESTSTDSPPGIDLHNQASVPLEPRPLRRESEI
HEK293 ctr: counter-screen for Kir2.1 inhibitors: effect in parental HEK293 cells; shares compounds with KCNQ2 pot; FluxOR thallium flux fluorescence; 0% = unstimulated blank wells; FluxOR signal as % of negative control (100 = no effect), % at 10 µM; 2,300 compounds, 19% hits; AID 2105;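 active = dye signal at least 3 control SD above or below untreated wells in both duplicates, raw fluorescence within 3, either direction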;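 also: percent is based on the flux ratio of peak minus minimum fluorescence over baseline F0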
CHO-K1 Tl ctr: counter-screen for KCNQ2 potentiators: effect in parental CHO-K1 cells. AID 2282. activity increase over 3SD of controls, % at 10 µM. FluxOR thallium flux fluorescence; zero = vehicle mean+3SD, 100% = vehicle-minus-blank window. shares compounds with KCNQ2 pot. 1,200 compounds, 43% hits;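 active = signal rise of at least 3 SD above the untreated control mean, in both duplicate wells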;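 also: counter screen of KCNQ2 potentiator hits so any rise reflects channel-independent effects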
KCNQ1 sel pot: tests whether KCNQ2 potentiators also act on human KCNQ1. shares compounds with KCNQ2 pot. CHO KCNQ1 stable, FluxOR thallium flux fluorescence; beyond 3SD, as % of vehicle-control signal. activation over 3SD threshold, % at 10 µM. 1,200 compounds, 28% hits;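 active = fluorescence ratio rise of at least 3 SD of vehicle wells above their mean, in both replicate wells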;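 also: 0% = vehicle mean plus 3 SD and 100% = vehicle minus unstimulated blank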
KCNQ2 pot confirm: confirmation of rat KCNQ2 potassium channel potentiators. CHO-KCNQ2 cells, FluxOR thallium flux fluorescence. potentiation, less the hit threshold, % at 10 µM. 1,200 compounds, 68% hits. shares compounds with KCNQ2 pot;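 active = fluorescence ratio rising 3 SD or more over the vehicle control mean in both replicates, plus primary screen hit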;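 also: peak minus minimum thallium fluorescence divided by baseline after K/Tl stimulus; 0% = vehicle mean plus 3 SD and 100% = vehicle minus unstimulated blank difference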
Kir2-1 sel: mouse Kir2.1 off-target activity of KCNQ2 potentiators; AID 2345; shares compounds with KCNQ2 pot; HEK293 Kir2.1, FluxOR thallium flux fluorescence; activity over 3SD threshold, % at 10 µM; 1,200 compounds, 2% hits;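 active = fluorescence ratio rise of at least 3 SD above the vehicle-control mean, seen in both replicates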;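 also: 0% = vehicle mean plus 3 SD and 100% = vehicle minus no-stimulus blank window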
KCNQ2 W236L pot: potentiates the retigabine-insensitive rat KCNQ2 W236L mutant channel; shares compounds with KCNQ2 pot; CHO KCNQ2-W236L, automated patch clamp current; current increase over 3SD of negative controls (%), hits give high values, % at 25 µM; 940 compounds, 10% hits; AID 2558;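 active = current increase at least 3 SD of the untreated controls above them in both duplicate recordings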
* = called active by the depositor; i = inactive; / = not tested or not shown.

SMILES	KCNQ2 inh	KCNQ2 pot	Kir21 confirm	HEK293 ctr	CHO-K1 Tl ctr	KCNQ1 sel pot	KCNQ2 pot confirm	Kir2-1 sel	others
CC(C)(C)NC(=O)CSc1nnc(-c2ccncc2)n1Cc1ccccc1	i	1.8	/	/	/	/	/	/
O=C(CCCN1CCC(O)(c2ccc(Cl)cc2)CC1)c1ccc(F)cc1	i	/	34%*	i	/	/	/	/
CCCc1nc(SCC(=O)N2CCC(C)CC2)c2c(=O)n(C)c(=O)n(C)c2n1	i	25*	i	i	-8	-18	141*	-39	KCNQ2 W236L pot=i
COc1cccc(N2CCN(C(=O)c3cc4ccc(OC)cc4[nH]3)CC2)c1	i	1.2	/	/	/	/	/	/
CC(C)(C)c1nn(-c2ccccc2)c2[nH]c(=O)c(C=O)cc12	i	6.8*	i	i	4.4*	12*	-5	-42
Cc1ccc2oc(C(=O)NCC3CCOCC3)c(C)c2c1	i	0.94	/	/	/	/	/	/
CCOc1cc(N2CCOCC2)c(OCC)cc1NC(=O)CCC1CCCC1	i	25*	i	i	0.0*	220*	112*	-37	KCNQ2 W236L pot=i
CCNC(=S)N1CCN(Cc2ccc3c(c2)OCO3)CC1	i	2.3	/	/	/	/	/	/
COCCC(=O)Nc1ccc2c(c1)CN(C(=O)c1ccc(CSC)o1)CC2	i	/	/	/	/	/	/	/
Cc1ccc(CSc2nnc(CCNC(=O)OC(C)(C)C)o2)cc1	i	/	29%*	i	/	/	/	/
CC(C)(C)n1nnnc1C(c1cccnc1)N(Cc1ccccc1)Cc1cccs1 (stereo not given)	i	/	/	/	/	/	/	/
Nc1sc(-c2ccccc2)n[n+]1Cc1cccc2cccnc12	i	/	i	i	/	/	/	/
Cc1cc(OC(=O)c2cc(Br)ccc2Cl)c([N+](=O)[O-])c(=O)[nH]1	i	/	/	/	/	/	/	/
COc1ccc(CCC(=O)NCC23CC4CC(CC(C4)C2)C3)cc1	i	/	/	/	/	/	/	/
CCN(CC(=O)NCCC1=CCCCC1)S(=O)(=O)c1ccccc1	i	0.55	/	/	/	/	/	/
O=C(Nc1ccc(Oc2ccc3ccccc3c2)cc1)c1ccco1	i	11*	i	i	10*	10*	28*	-17	KCNQ2 W236L pot=7.7%*
CCCCOc1ccc(CCC(=O)N/N=C/c2ccco2)cc1	i	9.1*	i	i	47*	65*	33*	-38	KCNQ2 W236L pot=i
Cc1cc(C)c(C(=O)C2OC(=O)C(C)(C)C(=O)C2(C)C)c(C)c1 (stereo not given)	i	10*	i	i	6.5*	-16	2.7*	-40	KCNQ2 W236L pot=i
Cc1ccc(/C=N/N2C(=S)SC(C)(C)C2N(O)C(=O)Nc2ccc([N+](=O)[O-])cc2)cc1 (stereo not given)	i	/	/	/	/	/	/	/
O=C(NCc1cccnc1)c1cc2nc(-c3ccc4c(c3)OCO4)cc(C(F)(F)F)n2n1	i	0.51	/	/	/	/	/	/
O=C(CN1C(=O)NC2(CCCc3ccccc32)C1=O)NCC(F)(F)F (stereo not given)	i	/	/	/	/	/	/	/
C#CCOC(=O)C(NC(=O)c1ccccc1)=C1CCCCC1	i	/	/	/	/	/	/	/
CCOC(=O)C1=C(C)N=c2s/c(=C\c3ccc(C(=O)O)cc3)c(=O)n2C1c1ccc(F)cc1 (stereo not given)	i	7*	i	i	11*	-30	-12	-45	KCNQ2 W236L pot=i
O=[N+]([O-])c1ccccc1Oc1cnc2ccccc2n1	i	1.1	/	/	/	/	/	/
CCN(c1cccc(C)c1)S(=O)(=O)c1ccc(-c2cc(C)no2)s1	i	/	/	/	/	/	/	/
Cn1c(=O)c(C(=O)NCc2ccccc2Cl)c(O)c2ccccc21	i	/	/	/	/	/	/	/
CCn1c(C)c(Br)c(=O)c(C(=O)OC)c1-c1ccc(Cl)cc1	i	0.92	/	/	/	/	/	/
CC1=C(C(=O)NCc2ccco2)C2(CCC(C)CC2)OC1=O (stereo not given)	i	0.4	/	/	/	/	/	/
